Source: PubChem BioAssay AID1814 (Broad Institute, 2009)
Out of some 300,000 compounds screened, about 22,000 (7.3%) were called active. Another 2% or so got no clear call; they are omitted. The sample as a whole holds a higher share of actives than the screen did. A number with no mark means an inactive call. Cut-off read from the data, not from the text of the source: active = activity score below about -60%; inconclusive = mostly about -28% to -61%; inactive = positive scores.

Assay: Activators working through SNCA 5'UTR binding (MLPCN) (AID 1814)
Details: alpha-synuclein 5'UTR reporter, activators screen; hits give low values; tested at 7.5 µM
For `CN(C)CC1Oc2ccccc2OC1(O)c1ccccc1` (stereo not given), the activity score was -101% (active). Work on `COc1cccc(-c2nc3ccc(N4CCN(C)CC4)cc3[nH]2)c1` yielded an activity score of 68.9%. `CCOc1ccc(-c2cc(C)[n+](CCN(CC)CC)c(-c3ccc(OCC)cc3)c2)cc1` gave an activity score of 95.2%. `O=Cc1cn(Cc2ccc(F)cc2Cl)c2ccccc12` gave an activity score of 61.1%. With `CCCCCCCCCCCCn1ccc(=N)cc1` the activity score was 104%. For `O=C1NC(=O)N(CCc2ccc(F)cc2)C(=O)/C1=C/C=C/c1ccccc1`, the activity score was -115% (active). With `Cc1nc2ccc(N3CCN(C)CC3)cc2nc1C` the activity score was -72% (active). In the case of `CCCCCn1c(=O)c(C(=O)Nc2c(C)n(C)n(-c3ccccc3)c2=O)c(O)c2ccccc21`, the activity score was -108% (active). In the case of `C/C(=N/O)c1ccc2ccc3ccccc3c2c1`, the activity score was -104% (active). With `O=C(Nc1cccc2ccccc12)N1CCC2(CC1)OCCO2` the activity score was -71.1% (active). For `c1ccc2sc(C3CCCNC3)nc2c1` (stereo not given), the activity score was -63% (active). For `CN(C)C(=O)Oc1ccc2c(c1)O/C(=C\c1ccccc1)C2=O`, the activity score was -101% (active). With `CC(C)(C)c1ccc(OC(=O)N2CCCCC2)cc1` the activity score was -192% (active). For `c1cc2c(cc1[C@H]1OC[C@H]3[C@@H]1CO[C@@H]3c1ccc3c(c1)OCO3)OCO2`, the activity score was 72.8%. In the case of `N#CC1=C(N)Oc2c(c(=O)oc3ccccc23)C1c1ccccc1OC(=O)c1cccs1` (stereo not given), the activity score was -63% (active).
